Test results reported in PubChem BioAssay AID493087 (The Scripps Research Institute Molecular Screening Center, 2011).
The whole screen tested about 340,000 compounds, of which about 240 (0.071%) were called active. This excerpt belongs to a sample that is enriched for actives. Unmarked numbers belong to inactive results.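 How the source made its calls: active means activation above the mean of all tested compounds plus 3 SD, set per screening campaign (cut at about 17% in these data); inactive means the rest.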

Biological target: Insulin-degrading enzyme (Homo sapiens) (UniProt P14735)
Sequence (P14735 whole entry, looked up): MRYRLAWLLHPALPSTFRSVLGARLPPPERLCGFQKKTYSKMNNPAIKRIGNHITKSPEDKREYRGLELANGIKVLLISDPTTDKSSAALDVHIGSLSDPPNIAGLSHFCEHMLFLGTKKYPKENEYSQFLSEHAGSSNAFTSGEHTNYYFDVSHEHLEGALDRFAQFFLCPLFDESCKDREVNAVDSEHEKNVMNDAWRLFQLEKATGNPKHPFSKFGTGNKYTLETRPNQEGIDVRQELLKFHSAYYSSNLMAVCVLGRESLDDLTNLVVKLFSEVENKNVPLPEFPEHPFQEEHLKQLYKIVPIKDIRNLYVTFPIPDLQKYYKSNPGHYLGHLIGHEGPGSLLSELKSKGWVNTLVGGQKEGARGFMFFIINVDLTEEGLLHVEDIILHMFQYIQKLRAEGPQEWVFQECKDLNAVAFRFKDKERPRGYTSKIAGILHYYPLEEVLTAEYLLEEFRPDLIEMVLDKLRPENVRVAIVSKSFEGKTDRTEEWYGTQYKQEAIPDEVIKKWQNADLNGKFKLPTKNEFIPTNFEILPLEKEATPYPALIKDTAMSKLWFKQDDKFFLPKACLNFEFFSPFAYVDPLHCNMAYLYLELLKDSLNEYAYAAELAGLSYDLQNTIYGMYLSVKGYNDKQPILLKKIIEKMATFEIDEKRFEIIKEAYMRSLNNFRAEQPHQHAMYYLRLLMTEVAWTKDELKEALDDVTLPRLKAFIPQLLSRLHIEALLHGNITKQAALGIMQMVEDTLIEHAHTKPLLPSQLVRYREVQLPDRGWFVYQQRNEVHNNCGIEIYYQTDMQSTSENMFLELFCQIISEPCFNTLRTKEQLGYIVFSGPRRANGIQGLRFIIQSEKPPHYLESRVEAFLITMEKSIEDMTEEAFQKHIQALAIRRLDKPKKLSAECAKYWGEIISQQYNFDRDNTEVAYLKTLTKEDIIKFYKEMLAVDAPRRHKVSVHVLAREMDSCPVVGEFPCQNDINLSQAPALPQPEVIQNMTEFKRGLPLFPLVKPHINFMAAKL
Assay: enhanced cellular IDE Abeta cleavage – fluorescence polarization, HEK cells, FAbeta-B substrate, primary screen (AID 493087)
Conditions: at 5.96 µM, active compounds read high, 0% vehicle, 100% cell-free pure enzyme wells

Row | Structure (SMILES) | activation
1 | CCOC(=O)C1CCCN(C(=O)c2ccc(CS(=O)(=O)c3ccc(Br)cc3)o2)C1 (centres undefined) | -1.91%
2 | Oc1ccc(-c2nc3ccccc3nc2-c2ccc(O)cc2O)c(O)c1 | 3.04%
3 | C#CCOCCOCCOCCNc1nc(N2CCN(C(=O)CCCCCCCCCCNC(=O)Cn3cc(CCCCCN)nn3)CC2)nc(N2CCN(C(=O)CCCCCCCCCCNC(=O)[C@H](CO)n3cc(CCCSC)nn3)CC2)n1 | 32.6% (active)
4 | C#CCOCCOCCOCCNc1nc(N2CCN(C(=O)CCCCCCCCCCNC(=O)[C@H](CCCCN)n3cc(C)nn3)CC2)nc(N2CCN(C(=O)CCCCCCCCCCNC(=O)[C@H](CO)n3cc(CCCSC)nn3)CC2)n1 | 29.3% (active)
5 | CCCCSCCCNC(=O)C1CCC(CNS(=O)(=O)c2ccc(NC(C)=O)cc2)CC1 (centres undefined) | -0.18%
6 | Cc1ccc(S(=O)(=O)N(C)CC(=O)NCC(c2ccc(F)cc2)N2CCOCC2)cc1 (centres undefined) | 1.51%
7 | COc1cccc2sc(N(CCCN(C)C)C(=O)C(c3ccccc3)c3ccccc3)nc12 | 31% (active)
8 | O=C(Nc1cc2c3c(c1)C1CCCC1CN3CC1CCCC21)c1ccc([N+](=O)[O-])cc1 (centres undefined) | 1.32%
9 | COC(=O)C1=CN(Cc2ccc(OC)cc2)C=C(C(=O)OC)C1c1ccc(O)c(OC)c1 | 5.83%
10 | Cn1c2c(c(=O)n(C)c1=O)[C@@H]1c3c(ccc4ccccc34)OC[C@@H]1CO2 | 9.31%
11 | Cc1ccc(C(c2nnnn2CS(=O)(=O)c2ccc(C)cc2)N2CCC(C)CC2)cc1 (centres undefined) | 6.3%
12 | COc1ccc(C(=O)CN2C(=O)NC(C)(c3ccc(C)cc3)C2=O)cc1OC (centres undefined) | -1.44%
13 | C#CCOCCOCCOCCNc1nc(N2CCN(C(=O)[C@H](CCCCN)n3cc(CCC(=O)O)nn3)CC2)nc(N2CCN(C(=O)[C@H](CCCCN)n3cc(CC(C)O)nn3)CC2)n1 (some centres undefined) | -4.23%
14 | CCOc1ccc(CCNC(=O)COC(=O)C2CCN(S(=O)(=O)c3ccccc3)CC2)cc1OCC | 2.21%
15 | O=C(CSc1ncnc2sccc12)NC1CCS(=O)(=O)C1 (centres undefined) | 6.28%
16 | O=S(=O)(/C=C/c1ccccc1)NCCc1ccccn1 | 2.29%
17 | O=C(C1Cc2ccccc2CN1C(=O)c1ccco1)N1CCN(c2ccccc2)CC1 (centres undefined) | 4.46%
18 | COc1ccc(N2CCN(C(=O)c3ccc(N4CCCCS4(=O)=O)cc3)CC2)cc1 | 1.3%
19 | COC(=O)c1ccc(CNC(=O)Cn2cc(C)c(=O)[nH]c2=O)cc1 | 4.54%
20 | Cc1ccc(COc2ccc(C(=O)NN)cc2)cc1 | -2.7%
21 | C=CCNC(=S)/N=c1/ccccn1Cc1ccccc1 | 4.17%
22 | CCCN(CC(=O)Nc1ccc(C(N)=O)cc1)CC(=O)Nc1ccccc1C | 0.5%
23 | CCOC(=O)C1CCN(S(=O)(=O)c2ccc3c(c2)N(C)C(=O)CC(=O)N3C)CC1 | 4.32%
24 | Cc1c(CN2CCC(CO)(CCOc3ccccc3)CC2)[nH]c2ccc(Cl)cc12 | 24.6% (active)
